# Laboratory results from PMC4552634, “A New Set of Chemical Starting Points with Plasmodium falciparum Transmission-Blocking Potential for Antimalarial Drug Discovery” (PLoS ONE, 2015).
# In all, about 13,000 compounds went through this assay and about 3,200 (25%) showed an effect of 50% or more. This is one part of the list.
# Test system: P. falciparum stage V gametocytes
# Parameters: BacTiter-Glo ATP luminescence viability of purified stage V gametocytes in 384-well plates, per cent inhibition versus DMSO
# Conditions: 48 h, 5 µM; inhibitor
row,Compound,% Inhibition
1,Cc1[nH]c(C)c(-c2ccc(OCCn3cnc(Cl)c3Cl)cc2)c(=O)c1Br [TCMDC-134570],-18.53%
2,CCCCCCCN1CC[C@@H](CCCc2ccnc3ccc(OC)cc23)[C@@H](CCN)C1 [TCMDC-139278],113.6%
3,Cc1cccc2nc(-c3ccc(-c4ccc(NC(=O)C(C)CN(C)C)cc4)s3)[nH]c12 (stereo not drawn) [TCMDC-137115],20.93%
4,CCC(CCON1C(N)=NC(N)=NC1(C)C)c1ccc(Cl)c(Cl)c1 (stereo not drawn) [TCMDC-131702],42.49%
5,NC1=NC(c2ccccc2)(c2ccccc2)C(=O)N1CCCCc1ccccn1 [TCMDC-132209],-31.55%
6,O=C(N[C@@H](CC1CCCCC1)C(=O)NCCc1ccc(Cl)c(Cl)c1)c1ccc(O)c(-c2ccc(Cl)c(Cl)c2)c1 [TCMDC-140874],30.89%
7,c1ccc(Oc2ccc(Nc3ccnc4cc(-c5ccc(CN6CCNCC6)o5)ccc34)cc2)nc1 [TCMDC-138421],97.92%
8,CC(=O)c1c(Nc2c(C)cc(C)cc2C)oc(C)cc1=O [TCMDC-125654],7.725%
9,O=C(/C=C/c1ccc(Cl)c(Cl)c1)NCC(CCCN1CCC(c2c[nH]c3ccccc23)CC1)c1ccccc1 (stereo not drawn) [TCMDC-139506],-7.536%
10,C=CCc1ccc(C2CCN(CCCCNC(=O)c3ccc(NC(=O)c4ccc(Cl)cc4)cc3)CC2)cc1 [TCMDC-138355],87.45%
11,COc1ccc2nc(C)cc(N/N=C/C=C/c3ccccc3)c2c1 [TCMDC-142095],88.89%
12,NCc1ccc(CNCc2cccc(-c3ccc(-c4nc5ccccc5[nH]4)cc3)c2)cc1 [TCMDC-132815],106.4%
13,Cc1cc(N/N=C/c2ccccc2[N+](=O)[O-])c2cccc(C)c2n1 [TCMDC-142073],-15.7%
14,COC(=O)c1ccc(CCCNCC(O)c2cccc(C(F)(F)F)c2)cc1 (stereo not drawn) [TCMDC-131462],1.956%
15,O=S(=O)(Nc1cccc(CCN2CCC(N3CCCCC3)CC2)c1)c1ccc(Oc2ccccc2)cc1 [TCMDC-134072],70.07%
16,CC1CN(Cc2ccc(C#N)cc2)CCN1c1ccc(NC(=O)c2cccs2)cc1 (stereo not drawn) [TCMDC-134949],-2.454%
17,CC(C)N1CCC(N(Cc2ccc(-c3ccc(C(F)(F)F)cc3)cc2)C(=O)Cn2c(CCc3cccc(F)c3F)cc(=O)c3ccccc32)CC1 [TCMDC-141141],111.4%
18,Cc1cccc2[nH]c(-c3cccc(-c4cccc(NC(=O)c5ccncc5)c4)c3)nc12 [TCMDC-136965],-36.15%
19,OCCCCCCNc1ccnc2[nH]c3ccc(I)cc3c12 [TCMDC-131830],10%
20,O=C(Nc1ccc(C(=O)OCC2CCCN3CCCCC23)cc1)c1ccc([N+](=O)[O-])cc1 (stereo not drawn) [TCMDC-124028],-7.885%
21,c1ccc(COc2ccc(COc3ccc(Cn4ccnc4)cc3)cc2)cc1 [TCMDC-136714],11.69%
22,Cc1ccc(C2CC(=O)CC(c3ccccn3)C2[N+](=O)[O-])cc1 (stereo not drawn) [TCMDC-139131],6.685%
23,Cc1cc(-c2cccc(CNCCc3ccc(Cl)cc3)c2)cnc1N [TCMDC-138091],14.17%

row,Compound,% Inhibition
1,CC1(C(=O)Nc2ccc([N+](=O)[O-])cc2O)CC2c3ccccc3C1c1ccccc12 (stereo not drawn) [TCMDC-124076],-1.633%
2,Cc1ccc(NC(C)C(=O)Nc2ccc(C#N)cc2)cc1S(=O)(=O)N1CCCCC1 (stereo not drawn) [TCMDC-124508],-17.26%
3,CN(CCC(CCN1CCC(c2c[nH]c3ccccc23)CC1)c1ccccc1)C(=O)Nc1ccc(Cl)c(Cl)c1 (stereo not drawn) [TCMDC-139625],-72.07%
4,Cc1ccc(F)c(OC2CCN(c3ccc(C(=O)NC4CC4)cn3)CC2)c1 [TCMDC-134036],27.07%
5,N#Cc1ccc(N(CCOC(=O)c2ccc(Br)s2)Cc2ccccc2C(F)(F)F)cc1C(F)(F)F [TCMDC-135739],59.47%
6,COc1ccccc1-c1cc(C(=O)N2CCN(S(=O)(=O)c3ccc(C)cc3)CC2)[nH]n1 [TCMDC-124398],19.71%
7,COc1ccc(C2CCN(CCCNC(=O)c3ccc(NC(=O)c4ccc(Cl)cc4)cc3)CC2)c(OC)c1 [TCMDC-138288],4.031%
8,CN1CCc2cc(NS(=O)(=O)c3ccc(-c4ccc(Cl)s4)cc3)c(N3CCCCC3)cc2CC1 [TCMDC-141588],76.97%
9,Cc1nc(C(=O)N2CCCC[C@H]2CNC(=O)c2ccc(-c3ccc(N4CCCC4=O)cc3C)cc2)c(-c2ccc(F)cc2)s1 [TCMDC-141437],4.719%
10,CCN1CCN(CCCNc2ccnc3cc(Cl)ccc23)CC1 [TCMDC-137588],6.527%
11,COc1ccccc1C1CCN(C2CCC(NC(=O)/C=C/c3cc(F)cc(F)c3)CC2)CC1 (stereo not drawn) [TCMDC-133492],-91.94%
12,COc1ccccc1Oc1c(N(C)S(=O)(=O)c2ccc(C(C)C)cc2)nc(C(F)(F)F)nc1N(C)S(=O)(=O)c1ccc(C(C)C)cc1 [TCMDC-132001],61.81%
13,COc1cc(NC(=O)C(c2ccc(Cl)cc2)C(C)C)cc(OC)c1OC (stereo not drawn) [TCMDC-125118],82.24%
14,COc1cc2c(c(Cl)c1OC)CCN(Cc1ccccc1)CC2c1ccc(C(N)=O)cc1 (stereo not drawn) [TCMDC-132074],48.86%
15,CN1CCCc2cc(NC(=O)C=Cc3ccc(-c4ccc(F)cc4F)o3)ccc2C1 [TCMDC-134051],105.5%
16,CCCCCCN=C(N)c1ccc2nc(-c3ccc(O)cc3)[nH]c2c1 [TCMDC-137218],15.89%
17,CC(C)COc1ccc(Cl)cc1Nc1nc(-c2nc3ccccc3[nH]2)cs1 [TCMDC-137041],2.246%
18,Cc1noc(C)c1-c1ccc2c(Nc3ccc(Cl)cc3)c(C(N)=O)cnc2c1.Cl [TCMDC-136010],9.933%
19,CC(C)CCNCc1ccc(OCc2cccc(C(=O)Nc3ccccc3)c2)c(I)c1 [TCMDC-137174],28.8%
20,O=C(/C=C/c1ccc(Cl)c(Cl)c1)NCCCCCN1CCC(NC(=O)Nc2ccc(F)c(Cl)c2)CC1 [TCMDC-135720],-54.39%
21,COc1ccc(NC(=O)CCNc2cc(C)nc(NCCc3ccccc3)n2)cc1 [TCMDC-134770],41.15%
22,O=C(Nc1cccc([N+](=O)[O-])c1)N(Cc1ccc(Cl)c(Cl)c1)C1CCNCC1 [TCMDC-141400],39.3%
23,N#Cc1ccc2c(c1)CCN(CCC1CCC(NC(=O)Nc3cnc4ccccc4c3)CC1)C2 (stereo not drawn) [TCMDC-139440],3.253%

row,Compound,% Inhibition
1,NCCNc1ccnc2cc(Cl)ccc12 [TCMDC-125850],23.17%
2,FC(F)(F)COc1ccc(CNCCCCCCNCc2ccc(OCC(F)(F)F)c3ccccc23)c2ccccc12 [TCMDC-137853],131%
3,COC(=O)c1cccc(NC(=O)NC2CCN(c3ccnc(Nc4cc(OC)c(OC)c(OC)c4)n3)C2)c1 (stereo not drawn) [TCMDC-133630],-28.99%
4,COc1ccc2ncc(F)c(CCN3CCC(NCc4cc(Br)c5c(c4)OCCO5)CC3)c2n1 [TCMDC-136211],30.05%
5,COc1ccc2[nH]c(C(=O)Nc3cccc(-c4ccc(CN(C)C)cc4)c3)cc2c1 [TCMDC-134283],-4.108%
6,CC(C)NCc1cccc(-c2cccc(NC(=O)c3cccc(Cl)c3)c2)c1 [TCMDC-132658],93.91%
7,CN(C)c1cccc(NC(=O)N[C@H]2N=C(c3ccccc3)c3ccccc3N(CC(=O)N3CCCC3)C2=O)c1 [TCMDC-131987],37.26%
8,COc1cc2ncnc(Nc3ccc4nc(Cc5ccccc5)[nH]c4c3)c2cc1OC [TCMDC-137180],-12.69%
9,O=C(NCc1ccc(Cl)c(Cl)c1)c1ccc(-c2nc3cc(F)c(F)cc3[nH]2)cc1 [TCMDC-140460],62.28%
10,CN1CCN(CC(=O)Nc2ccc(-c3ccc(-c4nc5ccc(C(F)(F)F)cc5[nH]4)cc3)cc2)CC1 [TCMDC-136985],-42.42%
11,CN(C(=O)c1ccccc1)C1c2cc(C#N)ccc2OC(C)(C)C1O (stereo not drawn) [TCMDC-131573],-17.79%
12,N=c1n(CCN2CCCCC2)c2ccccc2n1CC(O)c1cccc(Br)c1 (stereo not drawn) [TCMDC-125140],60.98%
13,Cc1ccc(NC(=O)c2ccc(CN3CCCN(Cc4cccc(Cl)c4)CC3)cc2)cc1C [TCMDC-136426],-8.077%
14,Cc1cc(C)cc(NC(=S)NCCCCN2CCN(c3cccc(Cl)c3)CC2)c1 [TCMDC-124057],38.25%
15,N#Cc1ccc2c(c1)CCN(CCC1CCC(NC(=O)/C=C/c3ccc4ccccc4c3)CC1)CC2 (stereo not drawn) [TCMDC-139779],-26.43%
16,CC(C)(C)C/C=C\c1ccc(C(=O)NCC2CC2)cc1 [TCMDC-138516],17.43%
17,O=c1ccc2ccc(F)c3c2n1CC3CN1CCC(NCc2cccc(-c3ccccc3F)c2)CC1 (stereo not drawn) [TCMDC-134405],-31.68%
18,Cc1nc(N)nc(N)c1-c1cc(Cl)c(Cl)c(Cl)c1 [TCMDC-137398],11.14%
19,O=C(Nc1ccc(Cl)c(Cl)c1)Nc1ccc(F)c([N+](=O)[O-])c1 [TCMDC-125042],-17.87%
20,CN(CCC1CCN(C(=O)/C=C/c2ccc(Cl)c(Cl)c2)CC1)C1CCC(c2c[nH]c3ccccc23)CC1 (stereo not drawn) [TCMDC-140107],60.82%
21,CCCCc1cc(Cc2cnc(N)nc2N)cc(OC)c1OC [TCMDC-137876],-18.26%
22,Nc1nc(N)c(-c2ccccc2)c(=O)[nH]1 [TCMDC-137349],4.514%
23,CCOc1cc(C(C)C)ccc1N1CCN(CCCCNC(=O)c2ccc(NC(=O)c3ccc(Cl)cc3)cc2)CC1 [TCMDC-138519],-10.71%
